For some assays here: Measured potencies and affinities stand elsewhere.
Key:
Parameters in all cases: scale not given: direction of the effect not stated beside the values
[1] = target: Protein translocase subunit SecA (Escherichia coli (strain K12)) (UniProt P10408); test: Assay to Identify E. coli SecA ATPase Inhibitors; type: functional; conditions: 30 µM
[2] = target: T1, Ubiquitin-activating enzyme e1, putative (Leishmania donovani (strain BPK282A1)) (UniProt E9BSI1); test: Leishmania donovani Ubiquitin Activating Enzyme (LdE1); type: functional; conditions: 30 µM
T1 sequence (whole entry): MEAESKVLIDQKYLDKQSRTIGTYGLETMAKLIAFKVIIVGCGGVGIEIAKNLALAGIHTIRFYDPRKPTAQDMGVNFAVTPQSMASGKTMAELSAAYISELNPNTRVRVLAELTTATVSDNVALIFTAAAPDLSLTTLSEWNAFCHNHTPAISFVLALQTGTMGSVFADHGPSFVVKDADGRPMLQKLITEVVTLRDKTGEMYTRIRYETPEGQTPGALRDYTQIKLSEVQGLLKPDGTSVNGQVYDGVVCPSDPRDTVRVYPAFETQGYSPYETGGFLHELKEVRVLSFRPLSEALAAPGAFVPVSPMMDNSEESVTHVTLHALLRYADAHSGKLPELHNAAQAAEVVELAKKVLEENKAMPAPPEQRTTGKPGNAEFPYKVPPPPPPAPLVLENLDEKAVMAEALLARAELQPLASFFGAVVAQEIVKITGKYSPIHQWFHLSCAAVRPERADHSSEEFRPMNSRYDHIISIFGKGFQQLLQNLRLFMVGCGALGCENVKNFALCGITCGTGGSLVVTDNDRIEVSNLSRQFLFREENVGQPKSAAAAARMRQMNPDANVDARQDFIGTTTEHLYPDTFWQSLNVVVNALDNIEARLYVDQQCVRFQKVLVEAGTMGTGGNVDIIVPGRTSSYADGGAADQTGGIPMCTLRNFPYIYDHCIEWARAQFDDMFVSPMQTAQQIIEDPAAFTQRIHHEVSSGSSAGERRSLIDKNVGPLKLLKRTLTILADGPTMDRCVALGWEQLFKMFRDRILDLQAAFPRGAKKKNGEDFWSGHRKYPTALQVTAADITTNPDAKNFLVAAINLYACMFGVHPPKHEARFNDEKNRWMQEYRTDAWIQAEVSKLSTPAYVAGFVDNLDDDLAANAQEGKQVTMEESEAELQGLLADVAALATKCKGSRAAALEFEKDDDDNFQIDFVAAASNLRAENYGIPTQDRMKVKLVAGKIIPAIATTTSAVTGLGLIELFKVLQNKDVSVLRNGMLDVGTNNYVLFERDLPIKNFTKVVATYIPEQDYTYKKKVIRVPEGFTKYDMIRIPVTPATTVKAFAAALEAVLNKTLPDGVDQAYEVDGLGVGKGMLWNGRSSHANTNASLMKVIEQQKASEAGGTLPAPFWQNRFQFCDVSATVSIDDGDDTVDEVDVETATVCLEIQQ

[3] = target: AMP-activated protein kinase, AMPK (Homo sapiens) (UniProt P54646+O43741+P54619+Q9UGJ0+Q9Y478+Q13131+Q9UGI9); test: AMP-dependent Kinase enzyme assay. An in vitro enzyme assay that detects ADP turnover that is directly proportional to AMPK activity. This uses naive AMPK that is activated during the assay with MK-8722; type: functional; conditions: 30 µM
[4] = target: Sialic acid-binding Ig-like lectin 9 (Homo sapiens) (UniProt Q9Y336); test: Hs-Siglec9 ALPHAscreen SOP 20170721; conditions: 10 µM
Trypanosoma cruzi = test: Trypanosoma cruzi phosphomannomutase and mannose-1-phosphate guanylyltransferase assay; type: functional; conditions: 10 µM
[5] = target: T2, Arginase-2, mitochondrial (Homo sapiens) (UniProt P78540); test: in vitro enzyme assay to detect the production of urea directly proportional to the activity of Arginase II; type: functional; conditions: 33.3 µM; also: in the data most compounds retested in dose-response had high values
T2 sequence (whole entry): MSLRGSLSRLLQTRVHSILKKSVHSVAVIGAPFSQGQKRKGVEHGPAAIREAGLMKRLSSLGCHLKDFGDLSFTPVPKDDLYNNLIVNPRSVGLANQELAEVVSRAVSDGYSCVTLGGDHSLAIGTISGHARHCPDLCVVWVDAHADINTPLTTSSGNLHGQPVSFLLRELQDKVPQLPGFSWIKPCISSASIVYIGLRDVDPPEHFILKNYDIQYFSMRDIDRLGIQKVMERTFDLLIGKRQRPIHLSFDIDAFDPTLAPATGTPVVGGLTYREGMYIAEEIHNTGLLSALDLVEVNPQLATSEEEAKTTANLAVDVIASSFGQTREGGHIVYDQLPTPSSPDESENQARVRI

[6] = target: T3, Proteasome subunit beta (Trypanosoma cruzi) (UniProt O96673); test: Trypanosoma cruzi proteasome chymotrypsin-like activity (TcProtChymo) assay.; also: in the data most compounds retested in dose-response had high values; type: functional; conditions: 9.37 µM
T3 sequence (whole entry): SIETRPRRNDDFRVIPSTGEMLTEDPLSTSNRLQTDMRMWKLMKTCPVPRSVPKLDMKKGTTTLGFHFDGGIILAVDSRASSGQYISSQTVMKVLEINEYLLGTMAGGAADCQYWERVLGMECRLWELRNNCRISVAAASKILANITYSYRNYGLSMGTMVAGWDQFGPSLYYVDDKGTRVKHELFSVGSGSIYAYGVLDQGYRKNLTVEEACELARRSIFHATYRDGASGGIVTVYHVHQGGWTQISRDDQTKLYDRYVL

Homo sapiens = species: Homo sapiens; test: To identify inhibition of the IFN signalling (Jak-Stat) pathway via expression of an eGFP reporter gene under the control of an IFN-stimulated response element (ISRE) containing MxA promoter.; type: functional; conditions: 30 µM
[7] = target: T4, Tyrosyl-tRNA synthetase, putative (Trypanosoma cruzi (strain CL Brener)) (UniProt Q4DSP6); test: Trypanosoma cruzi tyrosyl tRNA synthetase (TcYRS) _High Tyrosine SOP; type: functional; conditions: 30 µM; also: in the data most compounds retested in dose-response had high values
T4 sequence (whole entry): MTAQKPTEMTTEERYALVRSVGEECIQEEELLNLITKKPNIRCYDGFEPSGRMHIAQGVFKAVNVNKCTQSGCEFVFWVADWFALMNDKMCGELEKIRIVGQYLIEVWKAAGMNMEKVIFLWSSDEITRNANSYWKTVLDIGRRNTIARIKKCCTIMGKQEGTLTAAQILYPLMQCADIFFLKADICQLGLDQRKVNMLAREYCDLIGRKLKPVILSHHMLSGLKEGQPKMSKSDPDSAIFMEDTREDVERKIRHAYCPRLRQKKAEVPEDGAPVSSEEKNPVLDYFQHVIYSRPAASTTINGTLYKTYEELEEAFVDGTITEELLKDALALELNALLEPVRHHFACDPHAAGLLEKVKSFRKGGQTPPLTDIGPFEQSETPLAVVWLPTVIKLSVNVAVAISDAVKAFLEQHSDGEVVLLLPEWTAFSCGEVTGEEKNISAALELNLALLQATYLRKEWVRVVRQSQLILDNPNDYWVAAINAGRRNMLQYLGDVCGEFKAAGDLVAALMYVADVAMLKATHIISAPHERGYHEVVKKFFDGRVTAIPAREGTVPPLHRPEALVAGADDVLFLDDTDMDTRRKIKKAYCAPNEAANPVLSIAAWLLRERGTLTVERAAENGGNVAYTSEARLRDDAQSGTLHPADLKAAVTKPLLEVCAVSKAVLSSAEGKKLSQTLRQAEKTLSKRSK

[8] = target: T4, Tyrosyl-tRNA synthetase, putative (Trypanosoma cruzi (strain CL Brener)); test: Trypanosoma cruzi tyrosyl tRNA synthetase (TcYRS) SOP; type: functional; conditions: 30 µM
[9] = target: Chromo domain-containing protein 1 (Saccharomyces cerevisiae (strain ATCC 204508 / S288c) (Baker's yeast)) (UniProt P32657); test: ScCHD-1 Enzyme Inhibition Assay; type: functional; conditions: 30 µM; also: in the data most compounds retested in dose-response had high values
Chromo domain-containing protein 1 (Saccharomyces cerevisiae (strain ATCC 204508 / S288c) (Baker's yeast)), sequence (P32657 whole entry, the tested form may be a part): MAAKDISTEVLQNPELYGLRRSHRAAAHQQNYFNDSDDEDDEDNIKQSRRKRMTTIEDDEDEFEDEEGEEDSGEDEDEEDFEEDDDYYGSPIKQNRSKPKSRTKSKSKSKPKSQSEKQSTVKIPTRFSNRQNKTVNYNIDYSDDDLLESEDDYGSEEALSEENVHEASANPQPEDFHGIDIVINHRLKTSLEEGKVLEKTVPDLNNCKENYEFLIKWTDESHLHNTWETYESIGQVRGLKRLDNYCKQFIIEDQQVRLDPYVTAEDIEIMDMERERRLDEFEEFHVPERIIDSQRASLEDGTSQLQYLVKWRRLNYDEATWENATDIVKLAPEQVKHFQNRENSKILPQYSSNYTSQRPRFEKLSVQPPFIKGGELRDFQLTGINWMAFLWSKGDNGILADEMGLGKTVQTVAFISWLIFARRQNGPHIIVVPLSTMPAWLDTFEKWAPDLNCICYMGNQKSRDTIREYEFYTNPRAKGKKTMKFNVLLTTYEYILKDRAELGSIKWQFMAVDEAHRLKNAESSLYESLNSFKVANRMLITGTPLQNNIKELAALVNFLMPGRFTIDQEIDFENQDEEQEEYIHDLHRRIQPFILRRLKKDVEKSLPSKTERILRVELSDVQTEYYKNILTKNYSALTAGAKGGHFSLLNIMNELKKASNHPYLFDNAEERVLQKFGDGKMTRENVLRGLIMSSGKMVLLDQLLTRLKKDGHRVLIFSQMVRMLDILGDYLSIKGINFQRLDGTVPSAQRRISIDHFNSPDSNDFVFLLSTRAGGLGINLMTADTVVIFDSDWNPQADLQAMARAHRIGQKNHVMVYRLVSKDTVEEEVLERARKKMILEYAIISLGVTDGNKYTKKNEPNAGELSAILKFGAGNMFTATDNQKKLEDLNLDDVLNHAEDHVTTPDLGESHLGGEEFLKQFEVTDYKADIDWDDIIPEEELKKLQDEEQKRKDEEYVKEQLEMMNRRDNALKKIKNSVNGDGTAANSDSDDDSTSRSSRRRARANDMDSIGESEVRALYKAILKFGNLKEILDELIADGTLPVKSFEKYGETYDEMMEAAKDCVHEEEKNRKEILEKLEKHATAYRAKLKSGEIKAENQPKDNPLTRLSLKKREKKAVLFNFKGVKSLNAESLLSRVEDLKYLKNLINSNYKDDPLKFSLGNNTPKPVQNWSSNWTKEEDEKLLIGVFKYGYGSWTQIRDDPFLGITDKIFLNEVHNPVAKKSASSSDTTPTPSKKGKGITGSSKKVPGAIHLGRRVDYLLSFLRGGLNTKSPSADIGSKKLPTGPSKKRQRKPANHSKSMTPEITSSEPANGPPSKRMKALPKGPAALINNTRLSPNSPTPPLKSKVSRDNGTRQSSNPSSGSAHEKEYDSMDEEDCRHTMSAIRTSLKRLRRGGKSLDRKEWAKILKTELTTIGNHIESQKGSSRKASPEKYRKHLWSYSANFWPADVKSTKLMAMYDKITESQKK

Protein translocase subunit SecA (Escherichia coli (strain K12)), sequence (P10408 whole entry): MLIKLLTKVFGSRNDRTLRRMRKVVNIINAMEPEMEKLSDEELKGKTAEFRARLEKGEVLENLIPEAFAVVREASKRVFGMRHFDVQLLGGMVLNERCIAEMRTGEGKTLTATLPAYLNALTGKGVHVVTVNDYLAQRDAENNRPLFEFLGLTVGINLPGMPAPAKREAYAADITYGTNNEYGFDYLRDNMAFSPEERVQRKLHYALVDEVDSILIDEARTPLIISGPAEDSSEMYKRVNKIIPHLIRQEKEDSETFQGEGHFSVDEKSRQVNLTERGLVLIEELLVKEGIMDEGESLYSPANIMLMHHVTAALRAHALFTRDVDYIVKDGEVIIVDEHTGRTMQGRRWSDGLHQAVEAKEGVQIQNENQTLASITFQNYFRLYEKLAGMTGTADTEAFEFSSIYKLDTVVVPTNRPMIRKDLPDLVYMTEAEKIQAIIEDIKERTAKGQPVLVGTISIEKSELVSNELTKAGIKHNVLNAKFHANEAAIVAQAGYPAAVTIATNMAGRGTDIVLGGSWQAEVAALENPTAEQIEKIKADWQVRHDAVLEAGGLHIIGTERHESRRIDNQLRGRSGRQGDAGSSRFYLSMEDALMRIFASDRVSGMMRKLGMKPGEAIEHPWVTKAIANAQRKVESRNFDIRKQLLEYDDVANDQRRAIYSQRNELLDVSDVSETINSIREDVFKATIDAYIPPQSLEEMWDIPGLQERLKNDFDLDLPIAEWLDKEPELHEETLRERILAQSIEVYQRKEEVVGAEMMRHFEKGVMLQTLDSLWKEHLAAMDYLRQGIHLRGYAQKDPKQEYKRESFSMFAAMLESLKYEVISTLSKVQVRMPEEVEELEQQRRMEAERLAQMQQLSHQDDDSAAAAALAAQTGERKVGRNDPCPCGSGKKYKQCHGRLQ
Sialic acid-binding Ig-like lectin 9 (Homo sapiens), sequence (Q9Y336 whole entry): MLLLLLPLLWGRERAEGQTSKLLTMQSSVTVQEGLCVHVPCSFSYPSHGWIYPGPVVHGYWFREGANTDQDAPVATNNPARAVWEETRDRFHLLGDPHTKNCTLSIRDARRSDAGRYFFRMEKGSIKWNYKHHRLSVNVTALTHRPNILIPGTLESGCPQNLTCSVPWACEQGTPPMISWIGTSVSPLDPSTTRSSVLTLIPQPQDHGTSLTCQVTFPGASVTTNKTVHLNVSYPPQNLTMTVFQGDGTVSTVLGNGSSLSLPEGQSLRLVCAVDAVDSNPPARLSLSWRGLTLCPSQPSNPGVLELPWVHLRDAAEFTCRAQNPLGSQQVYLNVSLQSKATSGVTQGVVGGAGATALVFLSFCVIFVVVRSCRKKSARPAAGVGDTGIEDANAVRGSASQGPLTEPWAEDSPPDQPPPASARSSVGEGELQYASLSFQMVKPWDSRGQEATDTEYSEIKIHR

| Compound | Percent Effect [1] | Percent Effect [2] | Percent Effect [3] | Percent Effect [4] | Percent Effect (Trypanosoma cruzi) | Percent Effect [5] | Percent Effect [6] | Percent Effect (Homo sapiens) | Percent Effect [7] | Percent Effect [8] | Percent Effect [9] |
| --- | --- | --- | --- | --- | --- | --- | --- | --- | --- | --- | --- |
| CCS(=O)(=O)N(C)c1ccc(C(=O)N2CCCC(C)C2)cc1 (stereo unspecified) | -2.45% | 4.17% | -4.69% | 15.7% | 3.4% | 0.883% | 0.351% | 4.06% | -1.05% | 5.13% | -1.93% |
| CN(C)CCN1CCO[C@H]2CN(Cc3cnn(C)c3)C[C@H]21 | -3.56% | 0% | -1.78% | 7.45% | -4.2% | 2.73% | 2.83% | -0.175% | 5.38% | 11.1% | -3.54% |
| CN(C)CCn1c(=O)oc2ccc(NC(=O)c3cc(Cl)c[nH]3)cc21 | -3.23% | 2.67% | 0.098% | 6.1% | -3.41% | 4.17% | 13.6% | 10.7% | 19.1% | 21% | -7.97% |
| COCCCN(CCOC)C(=O)Nc1ccccc1Br | 0.00988% | -5.26% | 4.89% | -4.8% | -1.46% | -10.7% | 2.01% | -13.7% | 3.19% | 2.6% | 0.558% |
| c1cnnc(N2CCCC(NCc3nc(C4CC4)no3)C2)c1 (stereo unspecified) | -4.19% | -2.6% | -5.27% | 7.57% | 7.18% | 23.4% | 11.3% | -1.78% | 16.1% | 28.4% | -2.42% |
| O=C(NC1CC1)c1cc(NC(=O)N2CCCC(O)C2)ccc1Cl (stereo unspecified) | -1.73% | 11% | 1.28% | 3.66% | -5.36% | 1.6% | 16.4% | -0.927% | 6.25% | 13.6% | 1.44% |
| O=C(NCCN1CCCCC1)c1nc2ccccc2c(=O)[nH]1 | 4.74% | 9.33% | -7.18% | -5.32% | -8.05% | -13.6% | 13.7% | -0.00779% | 0% | 10.3% | -9.94% |
| Cc1cc(CC(=O)N2CCCC2c2nc(C(C)C)no2)on1 (stereo unspecified) | -3.03% | 20.8% | -13.1% | 26.8% | 8.84% | 3.97% | 18.8% | 5.27% | 6.32% | 15.4% | -9.95% |
| Cc1cnn(CCNCc2ccc(C#N)cc2F)c1 | -5.04% | 10.8% | -4.08% | 8.42% | -2.51% | 0.554% | 5.75% | 7.34% | 6.93% | 13.4% | -0.768% |
| O=C(c1cccnc1O)N(Cc1ccsc1)CC1CCCO1 (stereo unspecified) | 0.332% | 13.5% | -1.43% | 6.53% | 4.63% | 12.9% | 12.6% | 15.9% | 5.82% | 17.1% | -0.939% |
| Cc1cccc(-n2cc(C(=O)N3CCCC(n4cccn4)C3)nn2)c1 (stereo unspecified) | -6.43% | 23.4% | -0.0164% | -1.49% | 5.78% | -2.74% | 27.4% | 4.51% | 6.67% | 25.9% | -14.2% |
| COc1nn(C)cc1C(=O)N1CCC(c2nnc(C3CC3)o2)CC1 | -2.78% | 10.4% | 4.71% | 4.31% | -0.888% | 9.68% | 11.5% | 16.4% | 8.47% | 11.5% | -10.2% |
| COCC(=O)N(C)Cc1cccc(Cl)c1 | -4% | 10.5% | -1.75% | -3.18% | 4.19% | 0% | 2.78% | 4.21% | 1.06% | 13% | -4.61% |
| OCCn1cc(CN2CCN(CCOCC(F)(F)F)CC2)cn1 | 2.27% | 13.5% | -3.44% | -6.72% | -8.63% | -3.14% | 13.6% | 6.37% | 4.95% | 3.66% | -2.78% |
| CCn1cc2c(n1)CN(C(=O)c1ccncc1)CC2COCC1CC1 (stereo unspecified) | 1.97% | 13.3% | -0.804% | 23.2% | -1.74% | -23.5% | 20.9% | -8.6% | 3.12% | 20% | -6.15% |
| CCn1ccnc1CN1CCN(CC(=O)NC(=O)NC2CC2)CC1 | -0.559% | 13.2% | 1.1% | 4.6% | 3.95% | 0% | 16.5% | -2.49% | 8.33% | 19.5% | -6.48% |

Reference: ChEMBL document CHEMBL3988442, “University of Dundee, Small-Polar-MMV Screening Library” (2021)
